Assay outcomes from PubChem.
This is one part of a sample in which hits are shown more often than they occur.
CD40 NFkB inh: CD40 pathway inhibition in BL2 cells; BL2 NF-kB luciferase reporter, CD40L-induced, 4 h; inhibition, % at 10 µM; actives 0.94% (n = 83,000); AID 1053188;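 active means mean inhibition of at least 50% with a set share of replicates also reaching that level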;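 further: 0% = neutral control wells and 100% = IKK inhibitor VII at 50 µM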
Numbers without * were called inactive; + = active, no number; [ ] = another dose, or the depositor's remark.

SMILES	CD40 NFkB inh
CC(C)[C@H](C)NC(=O)N(C)C[C@@H]1OCc2ccccc2-c2ccccc2C(=O)N([C@@H](C)CO)C[C@H]1C	-7
COc1cn(-c2ccccc2)nc1C(=O)Nc1ccccc1	-76
Cc1ccc(C(=O)NCCN(C)C)cc1C	12
N#Cc1ccc(-c2ccc3c(c2)[C@@H]2[C@@H](CCN2C(=O)C2CC2)[C@H](CO)N3)cc1	2
CO[C@H](CN(C)C(=O)C1CC1)[C@H](C)CN(C(=O)Nc1ccc(C(F)(F)F)cc1)[C@@H](C)CO	3
O=C(c1ccc(S(=O)(=O)Nc2ccccc2Cl)cc1)N1CCOCC1	7
Nc1ccc(S(N)(=O)=O)cc1N	-45
CC(C)NC(=O)Nc1ccc2c(c1)CC(=O)N(C)C[C@@H](C)[C@H](CN(C)C(=O)OC(C)(C)C)O2	0
O=C(Nc1cccc(N2C(=O)C=CC2=O)c1)c1cccs1	99*
C[C@@H]1CN(C)C(=O)c2ccccc2O[C@H]1CN(C)C	-55
CC1Cc2ccccc2N1c1ncnc(N)c1[N+](=O)[O-] (stereo not drawn)	54*
COc1ccc(-c2ccccc2[C@H]2[C@@H](C#N)N(C(=O)C3CCCC3)[C@@H]2CO)cc1	-3
CN1CCN(C(=O)CCN2C(=O)/C(=C\c3ccc(F)cc3)SC2=S)CC1	24
c1ccc2[nH]c(-c3cscn3)nc2c1	-58
CO[C@H]1CC[C@H]2CCOc3c(C#N)cccc3C(=O)N(C)CCCC(=O)N(C)C[C@@H]1O2	2[25 µM]
COc1ccccc1C(=O)N1C[C@@H]2[C@H](c3ccccc31)[C@@H](CO)N2C(=O)C1CC1	-4
O=C(CCC(=O)CCN1CCCCC1)CCN1CCCCC1	77*
CS(=O)(=O)c1ccc(Cl)c(C(=O)OCC(=O)NC2CCCCCCC2)c1	21
CCCn1c(NC(=O)c2cccc(S(=O)(=O)N3CCCC3)c2)nc2ccccc21	90*
C[C@@H]1CN([C@@H](C)CO)C(=O)c2cccc(NS(=O)(=O)c3ccc(Cl)cc3)c2O[C@@H]1CN(C)Cc1ccc(C(=O)Nc2ccccc2N)cc1	+[25 µM]
C[C@@H]1CN([C@H](C)CO)C(=O)c2c(c3ccccc3n2C)-c2ccccc2CO[C@@H]1CN(C)Cc1ccc(C(F)(F)F)cc1	6
CC1=C(SCCO)C(=O)c2ccccc2C1=O	91*[25 µM]
C[C@@H]1CN([C@H](C)CO)C(=O)c2c(c3ccccc3n2C)-c2ccccc2CO[C@H]1CN(C)S(=O)(=O)c1ccccc1	19
Cc1cc(C(=O)COC(=O)c2ccccc2O)c(C)n1Cc1cccs1	108*
COc1ccc(CN(C)C[C@H]2Oc3ccc(NS(=O)(=O)c4ccc(Cl)cc4)cc3CC(=O)N([C@@H](C)CO)C[C@@H]2C)cc1	13
SMILES	CD40 NFkB inh
O=C(C[C@@H]1C[C@@H]2c3cc(NS(=O)(=O)c4ccc(F)cc4)ccc3O[C@@H]2[C@@H](CO)O1)NC1CCCC1	4
CCNC(=O)[C@@H]1[C@@H](CO)[C@@H]2Cn3c(ccc(C4=CCCCC4)c3=O)[C@H]1N2CCC(F)(F)F	5[25 µM]
CC1(C)CC1C(=O)N/C(=C\CCCCSCC(N)C(=O)O)C(=O)O (stereo not drawn)	-2[25 µM]
CCN1CCN(c2nc(-c3ccccn3)nc3ccccc23)CC1	-25
CCCC(=O)N1CCC2(CC1)CN[C@@H](CO)c1[nH]c3cc(OC)ccc3c12	3[25 µM]
CC(=O)NCCc1ccc(O)cc1	3
OC(COCCC12CC3CC(CC(C3)C1)C2)CN1CCCC1 (stereo not drawn)	11
N#C[C@H]1[C@@H](c2ccc(C#Cc3ccccc3F)cc2)[C@H](CO)N1C(=O)C1CC1	30[25 µM]
O=C(COc1cccnc1[N+](=O)[O-])Nc1c(Cl)cccc1Cl	5
